Hits are enriched below; roughly 21% of the tested compounds scored in any of these assays.
RORgamma inh: ROR gamma (mouse) transcription inhibition; Potency, µM (series often up to 53.6 µM), for the others: at the top dose activity change, negative = inhibition, most hits filed as inhibitors; P51450; actives 5.4% (n = 310,000); Drosophila S2 Gal4-RORgamma UAS-luciferase reporter, 20 h; further: potency means the concentration at half of the fitted maximal effect; nearly all actives have a fitted effect of over 60% in size
Target sequence (P51450 whole entry, looked up, the tested form may be a part): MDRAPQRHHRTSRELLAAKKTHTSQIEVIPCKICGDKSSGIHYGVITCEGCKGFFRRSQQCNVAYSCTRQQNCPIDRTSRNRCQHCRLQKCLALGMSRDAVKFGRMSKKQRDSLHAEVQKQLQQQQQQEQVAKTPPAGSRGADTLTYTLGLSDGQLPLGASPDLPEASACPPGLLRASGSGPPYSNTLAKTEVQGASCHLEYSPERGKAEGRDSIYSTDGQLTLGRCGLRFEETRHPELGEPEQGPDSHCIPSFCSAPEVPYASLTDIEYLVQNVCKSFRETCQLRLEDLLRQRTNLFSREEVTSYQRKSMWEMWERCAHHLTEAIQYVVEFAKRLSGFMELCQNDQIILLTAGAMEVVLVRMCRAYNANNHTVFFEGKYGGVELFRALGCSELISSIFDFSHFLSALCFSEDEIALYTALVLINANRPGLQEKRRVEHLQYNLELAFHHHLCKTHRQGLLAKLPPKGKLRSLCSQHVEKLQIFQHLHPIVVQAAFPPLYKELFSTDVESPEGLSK
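Schneider cells (Drosophila), stable Gal4 DBD–ROR gamma + UAS-luc; 1 hr cmpd preincubation; Cu2+ induction 700 uM final; 20 hr ambient; luminescence.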
Gal4-VP16 FLuc: inhibits Gal4-VP16 luciferase reporter, ROR gamma counter-screen; Potency, µM (top dose mostly 53.6 µM), for inactives: at the top dose activity, negative = inhibition, most hits filed as inhibitors; actives 3.5% (n = 310,000); Drosophila S2 Gal4-VP16 UAS-luciferase, luminescence, 20 h;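 further: Gal4-VP16 expression switched on by copper sulfate through the metallothionein promoter; potency means the concentration at half of the fitted maximal effect; nearly all actives have a fitted effect of over 50% in size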
ELG1 repair inh: blocks ELG1-dependent DNA repair in HEK293T cells; HEK293T ELG1-luciferase reporter, luminescence, 16 h; DNA damage induced by 5-fluorouridine; Potency, µM (series often up to 46.1 µM), without a hit: at the highest dose activity change, negative = inhibition, most hits filed as inhibitors; actives 2.3% (n = 330,000); AID 504467; further: potency means the concentration at half of the fitted maximal effect; nearly all actives have a fitted effect of over 55% in size
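DMSO vehicle served as the neutral condition. Each well held 2,000 cells given 5-fluorouridine plus compound; after 16 hr at 37 °C/5% CO2, ONE-Glo was added and luciferase measured 30 min later.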
IL1B secr inh: inhibitors of inflammasome signaling (IL-1 beta secretion); THP-1 LPS/ATP IL-1B secretion, AlphaLISA, 16 h; active compounds read low; activity change, % at 57.5 µM; actives 4.7% (n = 360,000); AID 743279; in the data active means activity change below about -50%; inconclusive means mostly about -30% to -49%
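Secreted IL-1B measured by AlphaLISA bead assay after 16 h compound exposure of THP-1 cells; compounds (final up to 57.5 uM) added 1 h before LPS (250 ng/mL) and ATP (1.25 mM) stimulation; lower signal means less secretion.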
DT40 TDP1 no CPT: qHTS for Inhibitors of human tyrosyl-DNA phosphodiesterase 1 (TDP1): qHTS in cells in absence of CPT. actives 15% (n = 420,000). Potency, µM (doses to about 46.2 µM), inactives show at the highest dose activity change, negative = growth inhibition, most hits filed as inhibitors. DT40 Tdp1-/- hTDP1 cells, no CPT, ATP luminescence, 48 h; further: potency means the concentration at half of the fitted maximal effect; nearly all actives have a fitted effect of over 55% in size
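DT40 Tdp1-/-;hTDP1 cells, no CPT (DMSO vehicle only), 400 cells/well; compounds pin-transferred; ≥48 hr, 37 °C; CellTiter-Glo 30 min RT dark, luminescence read.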
DT40 TDP1 CPT: growth inhibition of DT40 Tdp1-/-;hTDP1 cells with camptothecin (screen for TDP1 inhibitors); chicken DT40 Tdp1-/-;hTDP1 cells + 20 nM CPT, ATP luminescence, 48 h; Potency, µM (titrated, usually from 46.2 µM), inactives show at the top dose activity change, negative = growth inhibition, actives largely listed as inhibitors; actives 12% (n = 420,000); AID 686979; further: potency means the concentration at half of the fitted maximal effect; nearly all actives have a fitted effect of over 55% in size
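Chicken DT40 Tdp1-/- cells stably complemented with human TDP1 were seeded at 400 cells/well in medium containing 20 nM camptothecin, exposed to pin-transferred compounds, and grown at 37 °C for at least 48 hr. Viability was read as ATP luminescence.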
* hit, by the source's call; [ ] = dose if it differs, or a comment. Unless noted, the call rests on the fitted dose curve; in most records, active means well fitted curve in the direction sought with a large enough effect; inconclusive means small, poorly fitted or top-dose-only effect, or another doubt; inactive means no such curve, though single readings can be large; an effect the other way counts as inactive or inconclusive. On the % scale 0 is the no-effect control and ±100 the full control effect.

COc1cc(C(=O)Nc2ccc(Br)cc2C(=O)c2ccccc2Cl)cc(OC)c1OC was read as RORgamma inh -34.4%, Gal4-VP16 FLuc -8.7%, ELG1 repair inh -17.7%, IL1B secr inh 27.6, DT40 TDP1 no CPT 23.1µM* and DT40 TDP1 CPT inconclusive.
COc1ccc2[nH]c(C)c(CCNCc3cccnc3)c2c1 was read as ELG1 repair inh 7.3%, IL1B secr inh -4.9, DT40 TDP1 no CPT 9.6% and DT40 TDP1 CPT 1.4%.
`CC[C@H](O)C(C[C@H](C)N(C)C)(c1ccccc1)c1ccccc1` gave DT40 TDP1 no CPT inconclusive and DT40 TDP1 CPT 44.1µM*.
For O=C(CCl)NN=C(c1ccccc1)c1ccccc1 the results were RORgamma inh -5.1%, Gal4-VP16 FLuc -11.3%, ELG1 repair inh 0.3%, IL1B secr inh -77.0*, DT40 TDP1 no CPT 5.17µM* and DT40 TDP1 CPT 5.8µM*.
Screening C=C1Nc2ccccc2C(=O)N1c1ccccc1C returned RORgamma inh 7.7% and Gal4-VP16 FLuc 3.5%.
CC(=O)O[C@@]12CO[C@@H]1C[C@H](O)[C@@]1(C)C(=O)[C@H](O)C3=C(C)[C@@H](O)C[C@@](O)([C@@H](OC(=O)c4ccccc4)C12)C3(C)C (stereo partly specified) was read as RORgamma inh -9.0%, Gal4-VP16 FLuc -10.6%, ELG1 repair inh -27.2%, IL1B secr inh 4.9, DT40 TDP1 no CPT 9.2µM* and DT40 TDP1 CPT 9.2µM*.
Screening O=C1C=C2C=C[C@@H]3C[C@@]2(O1)[C@H]1CCCCN31 returned RORgamma inh 6.3%, Gal4-VP16 FLuc 13.9%, DT40 TDP1 no CPT 7.5µM* and DT40 TDP1 CPT 11.9µM*.
For Cn1nnc2cc(NC(=O)Nc3cccc(Cl)c3)ccc21 the results were RORgamma inh 33.2%, Gal4-VP16 FLuc inconclusive, ELG1 repair inh inconclusive, IL1B secr inh -8.8, DT40 TDP1 no CPT -5.1% and DT40 TDP1 CPT -11.5%.
`c1ccc2c(CN3CCCCCCC3)c[nH]c2c1` gave RORgamma inh -22.7%, Gal4-VP16 FLuc 0.8%, ELG1 repair inh inconclusive, IL1B secr inh 14.8, DT40 TDP1 no CPT 1.46µM* and DT40 TDP1 CPT 0.651µM*.
For COc1cc2c(cc1OC)[C@H]1C(=O)c3ccc4c(c3O[C@H]1CO2)C[C@@H](C(C)(C)O)O4 the results were ELG1 repair inh -20.0%, IL1B secr inh 18.6, DT40 TDP1 no CPT 11.6µM* and DT40 TDP1 CPT 14.6µM*.
`Cc1ccc(NC(=O)C2CCCN2S(=O)(=O)c2ccc3c(c2)CCCC(=O)N3)cc1Cl` (stereo unspecified) gave DT40 TDP1 no CPT inconclusive and DT40 TDP1 CPT 16.4µM*.
`COc1cc2c(c(OC)c1OC)-c1ccc(OC)c(=O)cc1[C@H](NC(C)=O)CC2` gave RORgamma inh -42.7%, Gal4-VP16 FLuc -5.3%, DT40 TDP1 no CPT 0.0596µM* and DT40 TDP1 CPT 0.0944µM*.
`CSc1ccccc1C(=O)C1CCCN(Cc2ccn[nH]2)C1` (stereo unspecified) gave RORgamma inh -17.6%, Gal4-VP16 FLuc 17.5%, ELG1 repair inh 5.1%, IL1B secr inh 8.4, DT40 TDP1 no CPT -0.5% and DT40 TDP1 CPT -6.0%.
`CC/C=C\C/C=C\C/C=C\C/C=C\C/C=C\CCCC(N)=O` gave RORgamma inh -16.0% and Gal4-VP16 FLuc 6.9%.
CC(=O)C(Sc1ncnc2c1nnn2-c1ccc(F)cc1)C(=O)N(C)C (stereo unspecified) was read as RORgamma inh 10.9%, Gal4-VP16 FLuc -2.4%, ELG1 repair inh inconclusive, IL1B secr inh -29.7, DT40 TDP1 no CPT 20.6µM* and DT40 TDP1 CPT 20.6µM*.
COC(=O)C12OCC34C(CC5C(C)=C(O)C(=O)CC5(C)C3C(O)C1O)OC(=O)C(OC(=O)/C=C(\C)C(C)C)C24 (stereo unspecified) was read as IL1B secr inh -98.2*, DT40 TDP1 no CPT 0.058µM* and DT40 TDP1 CPT 0.0411µM*.
For NC(Cc1cc(O)c(O)cc1O)C(=O)O (stereo unspecified) the results were ELG1 repair inh 1.5%, DT40 TDP1 no CPT 6.31µM* and DT40 TDP1 CPT 5.01µM*.
`C/C=C1\C[N@@+]2(C)CC[C@@]34C(=C(C=O)[C@H]1C[C@H]32)Nc1ccccc14` gave RORgamma inh -0.3%[16.9 µM] and Gal4-VP16 FLuc 5.7%[17 µM].
For CCn1c(C)c(C(=O)NCCc2ccccc2)c2cc(OC)ccc21 the results were RORgamma inh 21.1%, Gal4-VP16 FLuc -5.2%, ELG1 repair inh 1.0%, IL1B secr inh -7.3, DT40 TDP1 no CPT -21.6% and DT40 TDP1 CPT -2.8%.
CCOP(=O)(CCP(=O)(OCC)OCC)OCC.C[CH2][Sn]([Cl])([Cl])[CH2]C was read as IL1B secr inh -99.9*, DT40 TDP1 no CPT 0.82µM* and DT40 TDP1 CPT 0.731µM*.
`COc1ccc(OC)c(C[C@H](C)N)c1` gave DT40 TDP1 no CPT -27.0%[92.5 µM] and DT40 TDP1 CPT -29.7%[92.5 µM].
Screening CCOc1cc2[nH]c(=O)n(CCCC(=O)N3CCN(c4cccc(Cl)c4)CC3)c(=O)c2cc1OCC returned DT40 TDP1 no CPT 3.26µM* and DT40 TDP1 CPT 5.8µM*.
`CN1CCCC(C(=O)c2ccccc2)C1` (stereo unspecified) gave RORgamma inh 0.0%, Gal4-VP16 FLuc -7.0%, ELG1 repair inh -6.3%, IL1B secr inh -8.7, DT40 TDP1 no CPT 1.5% and DT40 TDP1 CPT -11.1%.
`CCCCC(C#N)(Cn1cncn1)c1ccc(Cl)cc1` (stereo unspecified) gave RORgamma inh 31.2% and Gal4-VP16 FLuc -0.2%.
Screening Cc1oc2ccc(OC(=O)N3CCOCC3)cc2c1C(=O)OC(C)C returned RORgamma inh 22.7%, Gal4-VP16 FLuc -9.7%, ELG1 repair inh inconclusive, IL1B secr inh 0.6, DT40 TDP1 no CPT 25.9µM* and DT40 TDP1 CPT inconclusive.
`O=c1nc(/C=C/c2ccc(Cl)cc2Cl)cc(C(F)(F)F)[nH]1` gave RORgamma inh inconclusive, Gal4-VP16 FLuc inconclusive, ELG1 repair inh 15.4%, IL1B secr inh -87.4*, DT40 TDP1 no CPT inconclusive and DT40 TDP1 CPT -12.7%.

Screens (PubChem BioAssay)
